Here are results for 5 compounds from PubChem BioAssay.

Experiment [1] concerns Wnt5a (protein binding on small-molecule microarray). The experiment in a line: small molecules binding Wnt5a protein – biophysical, small-molecule microarray, 635/667 nm fluorescence, primary screen (AID 1142).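 Further: fluorescence read at 667 nm with signal to noise per printed feature.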 The following applies: 635 nm fluorescence, higher = more signal.
Experiment [2] is described as follows: ATP-based viability of Huh7 replicon cells – cell-based, CellTiter-Glo luminescence, basal, 48 h, cytotoxicity control for HCV replication inhibitor project, primary screen (AID 1143).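 Further: Huh7 hepatoma cells carrying a hepatitis C replication reporter with no stimulus; test concentration not given here.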 Particulars: higher = more signal, called active from +8 up or from −8 down. For orientation: In antiviral work, replicon cells carry a viral genome segment that copies itself.

Experiment [3] can be described thus: Pseudomonas biofilm growth suppression – PAO1 strain, BacTiter-Glo luminescence, LB-PBS, primary screen (AID 1144). The following applies: P. aeruginosa PAO1 biofilm, 12 h, higher = more signal.
The nature of experiment [4]: basal CRE-LacZ reporter activity in PC12 – cell-based, unstimulated, primary screen (AID 1145). The following applies: no forskolin, luminescence, 4.5 h, higher = more signal, called active from +8 up or from −8 down.
Experiment [5] in a line: forskolin-driven CRE-LacZ activity in PC12 – cell-based, CRE-LacZ reporter, forskolin-stimulated, primary screen (AID 1146).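 Further: PC12 cells with 6xCRE LacZ reporter stimulated by forskolin 10 µM; beta-galactosidase reporter signal reflecting CREB driven transcription.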 Particulars: luminescence, 4.5 h, higher = more signal, called active from +8 up or from −8 down.
For experiment [6], the target named is Streptavidin (Streptomyces avidinii) (UniProt P22629). The experiment in a line: compounds binding control protein streptavidin – biophysical, small-molecule microarray, 635/667 nm fluorescence, artefact control for SMM compound annotation, primary screen (AID 1147).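 Further: signal reflects streptavidin binding to arrayed compounds as a control protein.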 Particulars: higher = more signal.
Chain of Streptavidin (Streptomyces avidinii) (P22629 whole entry, looked up): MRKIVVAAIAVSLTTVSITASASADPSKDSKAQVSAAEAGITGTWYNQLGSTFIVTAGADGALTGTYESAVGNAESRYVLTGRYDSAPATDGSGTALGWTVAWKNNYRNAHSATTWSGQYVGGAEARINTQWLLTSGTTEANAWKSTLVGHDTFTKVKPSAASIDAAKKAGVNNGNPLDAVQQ
A short description of experiment [7]: probe aInhba binding on compound microarray – biochemical, small-molecule microarray, 635/667 nm fluorescence, primary screen (AID 1148).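 Further: score merges 667nm spot fluorescence with signal-to-noise for antibody binding to printed compounds.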 The following applies: higher = more signal.
The target of experiment [8] is Torsin-1A (Homo sapiens) (UniProt O14656). The experiment in a line: TOR1A wild-type binding on microarray – cell lysate, small-molecule microarray, lysate, 635/667 nm, primary screen (AID 1149). Particulars: COS7 hTOR1A-WT lysate, 635 nm fluorescence, higher = more signal.
Chain of Torsin-1A (Homo sapiens) (O14656 whole entry, looked up): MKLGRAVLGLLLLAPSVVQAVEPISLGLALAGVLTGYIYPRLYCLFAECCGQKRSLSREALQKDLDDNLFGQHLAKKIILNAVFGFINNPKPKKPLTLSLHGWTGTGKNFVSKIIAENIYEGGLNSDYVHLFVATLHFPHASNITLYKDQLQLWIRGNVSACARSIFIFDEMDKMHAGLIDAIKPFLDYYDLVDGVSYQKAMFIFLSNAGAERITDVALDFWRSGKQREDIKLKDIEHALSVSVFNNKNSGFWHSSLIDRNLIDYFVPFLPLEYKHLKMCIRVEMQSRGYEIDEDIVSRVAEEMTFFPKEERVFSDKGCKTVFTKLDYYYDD
The target is the same in experiment [9]. The experiment is described as follows: torsin A mutant lysate binding on microarrays – cell lysate, small-molecule microarray, COS7 lysate, 635/667 nm fluorescence, primary screen (AID 1150).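 Further: score pools 667 nm emission and signal to noise measuring lysate protein binding.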 The following applies: COS7 hTOR1A mutant lysate, 635 nm fluorescence, higher = more signal.
Experiment [10] concerns Sonic hedgehog protein (Shh). The experiment is described as follows: Sonic hedgehog microarray binding compounds – biochemical, small-molecule microarray, 635/667 nm fluorescence, primary screen (AID 1151).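 Further: Shh protein binding to compounds spotted on small-molecule microarray slides; score combines spot fluorescence intensity with signal-to-noise across triplicate slides.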 Particulars: 635 nm fluorescence, higher = more signal.
The nature of experiment [11]: optical density shifts of acrAB sulA E. coli – strain DRC41, OD650, 48 h, E. coli filamentation inducer project, primary screen (AID 1152).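 Further: E. coli MC1000 strain DRC41 lacking acrAB efflux pump and sulA.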 The following applies: higher = more signal, called active from +8 up or from −8 down.
Experiment [12] is described as follows: probe aLefty1 binding on compound microarray – biochemical, small-molecule microarray, 635/667 nm fluorescence, primary screen (AID 1153).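 Further: score merges spot fluorescence with signal-to-noise ratio from the scanned slide images.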 Particulars: higher = more signal.
Experiment [13] in a line: plasmodial surface anion channel blockers, osmotic lysis – cell-based, P. falciparum Indochina, OD700, 1 h, primary screen (AID 1154). Particulars: P. falciparum Indochina infected RBC osmotic lysis, higher = more signal, called active from +8 up or from −8 down.
A short description of experiment [14]: plasmodial surface anion channel blockers, osmotic lysis – cell-based, P. falciparum Indochina, OD700, 2 h, primary screen (AID 1155).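 Further: lysis reports solute entry through the parasite surface anion channel PSAC.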 The following applies: P. falciparum Indochina infected erythrocytes, higher = more signal, called active from +8 up or from −8 down.
Experiment [15] is described as follows: changes in parasitized red cell lysis, either direction – P. falciparum Indochina, OD700, 3 h, PSAC antagonist project, primary screen (AID 1156). Particulars: P. falciparum-infected erythrocytes, osmotic lysis, higher = more signal, called active from +8 up or from −8 down.
Experiment [16] can be described thus: plasmodial surface anion channel blockers, osmotic lysis – cell-based, P. falciparum Indochina, OD700, 18 h, primary screen (AID 1157). The following applies: P. falciparum Indochina infected erythrocytes, osmotic lysis OD700, 18 h; higher = more signal, called active from +8 up or from −8 down.
Experiment [17] in a line: S6 kinase pathway phospho-S6 level changes – cell-based, A549, cytoblot, luminescence, serum-stimulated, primary screen (AID 1158).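 Further: serum-stimulated A549 lung adenocarcinoma cells; signal is phosphorylated S6 detected by cytoblot immunostaining with HRP secondary.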 The following applies: 5 h, higher = more signal.
The target in experiment [18] is NADPH oxidase 2 (Homo sapiens) (UniProt P04839). The experiment in a line: compounds shifting NOX2 Amplex Red fluorescence – cell-based, HEK293-NOX2, PMA-stimulated, NOX inhibitor project, primary screen (AID 1159). Further: test concentration not given here. Particulars: 45 min, higher = more signal, called active from +8 up or from −8 down.
Chain of NADPH oxidase 2 (Homo sapiens) (P04839 whole entry, looked up): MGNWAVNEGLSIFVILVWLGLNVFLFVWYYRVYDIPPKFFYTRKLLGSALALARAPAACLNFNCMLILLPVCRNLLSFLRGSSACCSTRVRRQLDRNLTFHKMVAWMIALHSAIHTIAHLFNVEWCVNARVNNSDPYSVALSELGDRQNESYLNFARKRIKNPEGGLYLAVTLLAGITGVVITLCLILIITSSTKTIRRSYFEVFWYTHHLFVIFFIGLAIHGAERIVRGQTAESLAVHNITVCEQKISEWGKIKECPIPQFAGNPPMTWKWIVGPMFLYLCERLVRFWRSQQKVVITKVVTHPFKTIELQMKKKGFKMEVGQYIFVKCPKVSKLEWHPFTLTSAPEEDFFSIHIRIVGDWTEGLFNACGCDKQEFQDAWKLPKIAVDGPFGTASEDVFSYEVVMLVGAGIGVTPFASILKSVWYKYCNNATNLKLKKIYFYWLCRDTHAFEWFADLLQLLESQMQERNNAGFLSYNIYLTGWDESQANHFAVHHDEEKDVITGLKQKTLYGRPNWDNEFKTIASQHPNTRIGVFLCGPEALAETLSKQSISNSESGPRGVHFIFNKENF
Experiment [19] concerns the target NADPH oxidase 4 (Homo sapiens) (UniProt Q9NPH5). The experiment in a line: compounds shifting NOX4 Amplex Red fluorescence – cell-based, HEK293-NOX4, tetracycline-induced, NOX inhibitor project, primary screen (AID 1160). Particulars: HEK293-NOX4, Amplex Red H2O2 fluorescence, 45 min; higher = more signal, called active from +8 up or from −8 down.
The target of experiment [20] is NADPH oxidase 5 (Homo sapiens) (UniProt Q96PH1). The experiment in a line: compounds shifting NOX5 Amplex Red fluorescence – cell-based, HEK293-NOX5, NOX inhibitor project, primary screen (AID 1161). Particulars: HEK293-NOX5, ionomycin, 45 min, higher = more signal.
Chain of NADPH oxidase 5 (Homo sapiens) (Q96PH1 whole entry, looked up): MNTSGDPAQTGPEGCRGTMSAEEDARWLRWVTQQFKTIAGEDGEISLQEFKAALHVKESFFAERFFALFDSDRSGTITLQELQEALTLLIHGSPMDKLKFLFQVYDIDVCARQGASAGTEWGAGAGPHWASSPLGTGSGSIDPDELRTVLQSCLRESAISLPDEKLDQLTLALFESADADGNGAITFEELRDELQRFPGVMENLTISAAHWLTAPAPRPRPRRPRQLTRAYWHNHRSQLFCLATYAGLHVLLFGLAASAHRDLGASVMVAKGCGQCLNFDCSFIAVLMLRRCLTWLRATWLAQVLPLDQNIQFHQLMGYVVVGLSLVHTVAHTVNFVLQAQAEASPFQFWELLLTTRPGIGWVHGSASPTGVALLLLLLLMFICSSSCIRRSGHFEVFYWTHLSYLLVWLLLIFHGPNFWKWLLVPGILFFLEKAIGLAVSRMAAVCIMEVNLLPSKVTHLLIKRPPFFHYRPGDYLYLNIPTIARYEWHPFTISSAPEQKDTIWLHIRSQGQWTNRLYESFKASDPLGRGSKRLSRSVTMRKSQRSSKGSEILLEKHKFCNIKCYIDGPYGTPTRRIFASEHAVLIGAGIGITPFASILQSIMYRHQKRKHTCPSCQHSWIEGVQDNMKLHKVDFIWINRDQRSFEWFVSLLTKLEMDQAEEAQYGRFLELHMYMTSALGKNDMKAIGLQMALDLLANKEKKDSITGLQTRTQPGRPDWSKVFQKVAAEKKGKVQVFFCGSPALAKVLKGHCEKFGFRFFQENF

SMILES strings stand for the structures. Active and inactive are the calls of the source. Unless noted, how the calls were made is not given here.

Chain of NADPH oxidase 4 (Homo sapiens) (Q9NPH5 whole entry, looked up): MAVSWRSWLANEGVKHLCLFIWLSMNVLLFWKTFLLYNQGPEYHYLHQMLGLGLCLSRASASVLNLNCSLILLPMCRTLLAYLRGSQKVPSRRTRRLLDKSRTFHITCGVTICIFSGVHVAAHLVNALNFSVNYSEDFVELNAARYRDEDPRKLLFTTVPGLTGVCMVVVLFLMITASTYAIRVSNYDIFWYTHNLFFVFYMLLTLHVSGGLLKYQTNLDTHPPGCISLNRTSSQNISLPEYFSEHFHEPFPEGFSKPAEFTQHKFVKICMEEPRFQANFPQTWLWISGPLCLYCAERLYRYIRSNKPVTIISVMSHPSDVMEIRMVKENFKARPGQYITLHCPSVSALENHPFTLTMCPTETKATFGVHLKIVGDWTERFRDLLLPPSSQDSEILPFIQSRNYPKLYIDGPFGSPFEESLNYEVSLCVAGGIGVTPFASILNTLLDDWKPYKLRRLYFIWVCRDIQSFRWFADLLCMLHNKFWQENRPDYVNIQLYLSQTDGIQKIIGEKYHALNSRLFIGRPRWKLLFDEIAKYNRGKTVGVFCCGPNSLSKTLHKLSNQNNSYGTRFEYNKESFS

In the case of `O=C1O[C@H](c2ccccc2)[C@H](c2ccccc2)N2[C@H]1[C@@H](C(=O)NC[C@H](O)c1ccccc1)[C@]1(C(=O)Nc3ccc(C#CCCO)cc31)[C@H]2c1ccccc1OCCO`, the composite z-score in experiment [1] is -0.24; in experiment [6] it was -0.0243; in experiment [7], 0.0633; in experiment [8], 0.898; in [9], 1.01; in [10], 1.97. The compound also registered a composite z-score in [12] of 0.0752. The z-score in experiment [2] was -1.9 (inactive); in experiment [3] it was -0.491 (inactive); in experiment [4] it was -0.141 (inactive); in experiment [5] it was -0.27 (inactive); in experiment [11] it was 0.631 (inactive); in experiment [13] it was 2.45 (inactive). For the same compound, the z-score is 0.612 (inactive) in [14]; 0.478 (inactive) in experiment [15]; 0.786 (inactive) in experiment [16]; 0.288 in experiment [17]; 2.14 (inactive) in experiment [18]; 1.35 (inactive) in [19]. Besides, the z-score in experiment [20] amounted to 1.6.

As for `CO[C@H]1O[C@H](CO)[C@@H](OC(=O)Nc2ccc(C(F)(F)F)cc2)[C@H](OC(=O)Nc2ccccc2-c2ccccc2)[C@H]1OC(=O)Nc1ccccc1-c1ccccc1`, the composite z-score is 0.856 in experiment [1]; 0.967 in experiment [6]; 0.0504 in [7]; 0.276 in [8]; 0.263 in experiment [9]; 1.61 in experiment [10]. This compound also returned a composite z-score in experiment [12] of 0.398. Further, the z-score is -6.09 (inactive) in [2]; 0.435 (inactive) in [3]; 0.447 (inactive) in [4]; -0.747 (inactive) in experiment [5]; -1.16 (inactive) in experiment [11]; 3.1 (inactive) in experiment [13]. Also, the z-score in experiment [14] was 1.18 (inactive); in [15], -2.21 (inactive); in [16], 1.16 (inactive); in [17], -0.413; in experiment [18] it was -3.25 (inactive); in [19] it was -1.07 (inactive). Also, the z-score in experiment [20] was -0.439.

`COC(=O)C1(CC(C)C)C=C2C(=C(C(C)C)C(=O)C2C)CN1` (stereo not given): the composite z-score in experiment [1] was -0.187; in experiment [6], -0.469; in experiment [7], -0.0791; in experiment [8], -0.742; in [9], -0.15; in experiment [10] it was -0.702. In addition, the composite z-score in experiment [12] is 0.302. Also, the z-score in [2] was 0.254 (inactive); in experiment [3] it was 0.825 (inactive); in [4] it was 1.34 (inactive); in [5], -0.872 (inactive); in experiment [11], -1.85 (inactive); in experiment [13], 1.06 (inactive). Besides, the z-score in [14] is -0.385 (inactive); in [15], 1.07 (inactive); in [16] it was 0.274 (inactive); in [17], -0.38; in experiment [18] it was 0.377 (inactive); in experiment [19] it was -1.05 (inactive). Also, the z-score in experiment [20] was -2.44.

Turning to `COC(=O)[C@]1(CO)N=C(c2ccc(OCCCO)cc2)O[C@@H]1c1ccccc1CN=[N+]=[N-]`, the composite z-score in experiment [1] is -0.0408; in experiment [6], -0.447; in [7], -0.154; in [8], -0.208; in experiment [9], 0.518; in [10], 0.583. The same compound yielded a composite z-score in [12] of -0.0626. Moreover, the z-score is -0.394 (inactive) in experiment [2]; 1.34 (inactive) in [3]; 0.643 (inactive) in [4]; 0.224 (inactive) in experiment [5]; 0.699 (inactive) in [11]; 7.47 (inactive) in experiment [13]. The z-score in experiment [14] is 0.731 (inactive); in [15], 1.34 (inactive); in experiment [16] it was 0.497 (inactive); in experiment [17] it was -0.405; in [18], -0.259 (inactive); in experiment [19], -0.0289 (inactive). Also, the z-score in experiment [20] turned out to be 0.234.

Turning to `CCc1cccc(NC(=O)O[C@H]2[C@H](OC(=O)Nc3ccc4c(c3)OCO4)[C@H](OC(=O)Nc3ccc4c(c3)OCO4)[C@@H](OC)O[C@@H]2CO)c1`, the composite z-score in [1] is 0.322; in experiment [6], 0.0602; in experiment [7], 0.0497; in experiment [8], 0.138; in experiment [9] it was 0.97; in experiment [10] it was 1.91. The same compound displayed a composite z-score in [12] of 0.349. Further, the z-score in experiment [2] was -4.18 (inactive); in experiment [3], -0.373 (inactive); in experiment [4] it was -0.3 (inactive); in experiment [5], -0.321 (inactive); in experiment [11], -0.128 (inactive); in experiment [13] it was 18.2 (active). The z-score was 2.63 (inactive) in [14]; 1.73 (inactive) in [15]; 1.18 (inactive) in experiment [16]; 0.921 in experiment [17]; -3.43 (inactive) in experiment [18]; -1.11 (inactive) in [19]. The z-score in experiment [20] is -1.65.
